The full list was thinned out, with hits kept by preference.
TTR transcr act: increases transthyretin transcription. activation, % at 16.7 µM. SH-SY5Y TTR promoter Gaussia luciferase, luminescence; 100% = recombinant luciferase protein wells. AID 1117267. 1.3% of 92,000 active;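 active = activation above the mean of all tested compounds plus 3 SD, cut at about 9.5% in these data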;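 also: cells exposed to compounds for one day before reading; 0% = median of all test compound wells on the plate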
TTR inh HuH7: counter-screen for TTR activators: TTR transcription inhibitors in HuH7 cells. HuH7 TTR promoter-Gaussia luciferase reporter, luminescence. shares compounds with TTR transcr act. 4% of 1,100 active. inhibition, % at 16.7 µM;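 active = average inhibition above the solvent-only control wells' mean plus 3 SD, cut at about 15% in these data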;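 also: 0% = cells with DMSO only and 100% = cells with inhibitor control FD; inhibitors lower well luminescence so higher value means more inhibition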
TTR act confirm: human TTR transcription activation, confirmation; SHSY5Y TTR promoter Gaussia luciferase, luminescence; 100% = purified Lucia enzyme wells, no cells; 1,100 tested, under 10 active; shares compounds with TTR transcr act; AID 1117280; activation, % at 16.7 µM;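 active = mean activation above a set limit taken from the earlier primary screen, cut at about 11% in these data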;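 also: 0% = DMSO-treated cells and 100% = recombinant Lucia luciferase without cells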
* marks the source's active call; other numbers are inactive results.

SMILES	TTR transcr act	others
Cc1ccc(CN2CCCCC(NC(=O)c3c(F)cccc3F)C2=O)cc1 (stereo not drawn)	-1.1
Cc1cc(C)c(-c2c(O)c3cccnc3n(C)c2=O)c(C)c1	10.5*	TTR inh HuH7=-10.1;TTR act confirm=0.4
O=C(c1cccc(F)c1)n1ccc2ccc(-c3ccc4ccn(Cc5ccccc5)c4c3)cc21	1.4
CCC(CO)Oc1cc(NCc2ccncc2)c2ncn(C(C)C)c2c1 (stereo not drawn)	3.5
COC(=O)c1ccc(COC(=O)c2cccnc2Cl)cc1	-1.4
Cn1ccsc1=NC(=O)c1ccccc1F	-0.2
COC(=O)[C@]12C[C@H](CC(=O)N3CCSCC3)C(=O)N(CCc3ccc(OC)c(OC)c3)C1=C[C@H](C(C)C)O[C@@H]2C1CC1	9.2
C=CCC[C@@H](Cc1ccc(F)cc1)C(=O)OC[C@@H](Cc1ccccc1)NC(=O)[C@H](CC=C)CC(=O)NCCO	-1.3
CCC[C@H]1[C@@H](OC(=O)NCc2ccc(Cl)cc2)CC[C@@]23CCCN2C(=O)CCC[C@@H]13	1.1
Cc1cccc(CNS(=O)(=O)c2ccc(-c3ccc(=O)[nH]n3)s2)c1	0.1
C[C@@H]1CN([C@@H](C)CO)C(=O)CCCn2cc(nn2)CO[C@H]1CN(C)C(=O)C1CC1	1.0
Cc1ccnc2nc(C(=O)Nc3nc4ccccc4s3)nn12	4.7
CC(=O)NC1(C(F)(F)F)C(=O)N(Cc2ccccc2)C2=C1C(=O)CC(C)(C)C2 (stereo not drawn)	-1.2
Cc1ccn2cc(-c3ccc(Br)cc3)nc2c1	-2.7
COCO[C@@H]1CC(CO)=C[C@H]2OCO[C@H]21	7.3
Cc1ccc(CN2CCCCC(NC(=O)c3ccc(C)cc3)C2=O)cc1 (stereo not drawn)	-0.8
Cc1cccc(N2CCN(C(=O)N3CCOCC3)CC2)c1C	0.9
CCOc1cc(C(=O)NCCCNC(=O)c2cc(OCC)c(OCC)c(OCC)c2)cc(OCC)c1OCC	11.9*	TTR inh HuH7=-28.6;TTR act confirm=-0.4
CCCc1cc(=O)[nH]c(Nc2ccc(O)cc2)n1	18.7*	TTR inh HuH7=0.1;TTR act confirm=0.9
CCOC(=O)c1cnn2c(C)cc(-c3ccc(F)cc3)nc12	-0.3
CC(=O)NC(C)c1cc(Cl)c2cccnc2c1O (stereo not drawn)	-5.6
COC(=O)[C@]12C[C@H](CC(=O)N3CCCCC3)C(=O)N(CCc3ccc(OC)c(OC)c3)C1=C[C@H](C(C)C)O[C@@H]2C1CC1	0.9
CCCS(=O)(=O)C/C(N)=N/OC(=O)c1ccc(Cl)cc1	-1.0
CCOC(=O)[C@]12CCCC=C1N(Cc1ccc(OC)cc1)C(=O)[C@@H]2CC(=O)N1CCCC1	0.2
COC(=O)Cn1c(=O)c(C)nc2ccccc21	-0.1
SMILES	TTR transcr act	others
CCCCCC(=O)NC1CCCCN(Cc2ccc(C)cc2)C1=O (stereo not drawn)	-1.2
COCC(=O)Nc1cc(OC)c(Cl)cc1OC	-1.6
O=C(C1CC12CCCC2)N1CCC(CO)(Cc2ccccc2Cl)CC1 (stereo not drawn)	13.0*	TTR inh HuH7=5.8;TTR act confirm=-0.7
CCC(=O)c1ccc(OCC(=O)N(C)CC(=O)Nc2cccc(F)c2)cc1	10.0*	TTR inh HuH7=-13.5;TTR act confirm=-0.1
CC(C)N1CCCCC(NC(=O)c2ccccc2)C1=O (stereo not drawn)	0.9
Cc1cc(NC(=O)C(C)SCC(=O)OC(C)C(=O)Nc2cccc(C#N)c2)no1 (stereo not drawn)	-0.2
COc1ccc(OC)c(N=C(C)C2=C(O)COC2=O)c1	-0.2
CC(O)CCC(=O)NNC1CC(=O)N(c2ccccc2)C1=O (stereo not drawn)	2.8
CC(=O)C1C(C)CC2C3CCC4CC(=O)CCC4(C)C3CCC21C (stereo not drawn)	0.2
Cn1c(=O)c2c(nc(CN3CCc4ccccc4C3)n2Cc2ccccc2)n(C)c1=O	-3.5
Cc1cccc(C(=O)NNC(=O)c2ccccc2-n2cccc2)c1	-0.5
Cc1csc(NC(=O)c2nc3nccc(C)n3n2)n1	11.2*	TTR inh HuH7=-7.8;TTR act confirm=-1.0
CCCCn1c(N)c(N(CCC(C)C)C(=O)COC(=O)c2cccnc2SC)c(=O)[nH]c1=O	-0.3
CN1C(=O)c2cc(NC(=O)c3ccc(F)cc3)ccc2OC[C@H]2O[C@H](CC(=O)NC3CCC3)CC[C@H]21	0.6
COc1cc(C2NC(=O)NC(C)=C2C(=O)OC2CCCC(C)C2)cc(Br)c1O (stereo not drawn)	10.7*	TTR inh HuH7=-12.2;TTR act confirm=-1.0
CN(Cc1ccccc1)C(=O)OCc1cn(Cc2ccc(F)cc2)nn1	-1.3
Cc1ccc(-c2nc3cc(C)c(Br)c(C)n3c2CC2CCCCC2)cc1	9.8*	TTR inh HuH7=-9.2;TTR act confirm=-0.2
Cc1ccc(-c2cn(CCN)c(-c3ccncc3)n2)cc1	2.0
CCOC(=O)[C@@]12CCC3=C1N(CCC3)C(=O)[C@H](CC(=O)NCc1cccc3ccccc13)C2	0.8
CC(=O)NC(Cc1ccccc1)P(=O)(O)O (stereo not drawn)	-1.5
O=C(NC1CCCCN(Cc2cccc(Cl)c2)C1=O)c1c(F)cccc1F (stereo not drawn)	-0.7
Cc1cc(Cl)nc2c(C(C)C)cccc12	17.2*	TTR inh HuH7=-10.5;TTR act confirm=-0.8
O=C(CSc1nnc(CNC(=O)c2ccccc2)o1)NCc1ccc2c(c1)OCO2	17.3*	TTR inh HuH7=-16.1;TTR act confirm=0.2
Cc1cnc(NC(=O)CSc2nnc(-c3ccccc3)o2)s1	-1.7
CCc1ccccc1NC(=O)c1ccc(OCc2c(C)noc2C)cc1	48.9*	TTR inh HuH7=-12.0;TTR act confirm=0.5
SMILES	TTR transcr act	others
CC1CCC2(CC1)CCC2NCc1ccc(Cl)cc1 (stereo not drawn)	-0.5
Oc1ccc(CNc2ccc(C(F)(F)F)cc2F)c2cccnc12	0.8
Cc1cc2nc(-c3ccc(F)cc3)c(CC3CCCCC3)n2c(C)c1Br	1.7
O=C(Cc1ccc(F)cc1)N/N=C/c1ccccn1	0.7
CC#CC(=O)N[C@H]1CC[C@@]23CCCN2C(=O)CCC[C@H]3[C@H]1C	-2.2
Cc1cc(=O)[nH]c(SCC(=O)Nc2ccc(S(=O)(=O)N3CCCCC3)cc2)n1	12.9*	TTR inh HuH7=-1.7;TTR act confirm=0.1
Cc1ccccc1CN1CCCCC(NC(=O)Nc2ccccc2)C1=O (stereo not drawn)	5.4
CCN1C(=O)[C@@H]2[C@H](C1=O)[C@@H]1C(=O)Nc3ccccc3C(=O)N1[C@@H]2c1ccc(OC)cc1	10.7*	TTR inh HuH7=-11.7;TTR act confirm=-0.1
CC1CCCCC1NC(=O)Cc1ccc(S(=O)(=O)N2CCOCC2)s1 (stereo not drawn)	0.9
CCCCNC(=O)C[C@H]1C[C@@]2(C(=O)OC)C(=C[C@H](C(C)C)O[C@@H]2C2CC2)N(Cc2cccc3ccccc23)C1=O	-1.2
O=C(OCc1cn(Cc2ccc(F)cc2F)nn1)N1CCCC1	0.6
Cc1noc(C)c1COc1ccc(C(=O)Nc2ccccc2)cc1	0.4
O=C(/C=C\c1ccco1)NC(=S)Nc1ccccc1O	-0.2
O=C(CNC1CCCC1)Nc1cc(Cl)ccc1[N+](=O)[O-]	-1.7
COc1ccc(S(=O)(=O)N(C)C[C@H]2Oc3cc(Br)ccc3S(=O)(=O)N([C@H](C)CO)C[C@H]2C)cc1	28.1*	TTR inh HuH7=0.7;TTR act confirm=-1.2
O=C(O)c1cccc(C(=O)c2cccc3ccccc23)c1	-0.9
CC(C)NC(=O)OC[C@@H]1CSCCS(=O)(=O)N1	0.9
Cc1cccc(C)c1-n1nnnc1C1c2ccccc2OCC(=O)N1Cc1ccc(F)cc1 (stereo not drawn)	-0.7
COC(=O)[C@@]12CCCN1[C@H](c1ccc(SC3CCCCC3)cc1)[C@H]1C(=O)N(C)C(=O)[C@H]12	-1.0
N#Cc1cccc(Cn2ccc3ccc(-c4ccc5ccn(Cc6ccccc6)c5c4)cc32)c1	-0.8

Screens from PubChem.
